We go through 19 compounds from PubChem BioAssay.

A short description of assay [1]: antimalarial activity against Dd2 strain (AID 2302;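 active = growth inhibition above 50% at the single 2 µM test dose, taken to imply half-maximal potency below 2 µM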;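 note: 0% = DMSO untreated growth and 100% = chloroquine plus artemisinin killed control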). Particulars: P. falciparum Dd2 in RBCs, LDH growth readout, 72 h; at 2 µM; active compounds read high.
The nature of assay [2]: human hepatoma cell viability loss – ATP luminescence, cytotoxicity control for P. falciparum antimalarial project, primary screen (AID 2303;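 active = inhibition above 50%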;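 note: 0% = DMSO wells and 100% = digitonin-killed cells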). The following applies: HepG2 viability, 24-48 h, at 10 µM, active compounds read high.
Assay [3] deals with L-lactate dehydrogenase (Plasmodium falciparum (isolate CDC / Honduras)) (UniProt Q27743). The assay can be described thus: PfLDH activity inhibition – cell lysate, 3D7 strain, counter-screen for P. falciparum growth inhibition project (AID 2304).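 Note: 0% = vehicle and 100% = reference inhibitor.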 Particulars: P. falciparum 3D7 crude extract, LDH APAD/NBT absorbance; at 2 µM; active compounds read high. (A counterscreen serves to expose hits that act by an unwanted route or on another target.)
L-lactate dehydrogenase (Plasmodium falciparum (isolate CDC / Honduras)), sequence (Q27743 whole entry, looked up): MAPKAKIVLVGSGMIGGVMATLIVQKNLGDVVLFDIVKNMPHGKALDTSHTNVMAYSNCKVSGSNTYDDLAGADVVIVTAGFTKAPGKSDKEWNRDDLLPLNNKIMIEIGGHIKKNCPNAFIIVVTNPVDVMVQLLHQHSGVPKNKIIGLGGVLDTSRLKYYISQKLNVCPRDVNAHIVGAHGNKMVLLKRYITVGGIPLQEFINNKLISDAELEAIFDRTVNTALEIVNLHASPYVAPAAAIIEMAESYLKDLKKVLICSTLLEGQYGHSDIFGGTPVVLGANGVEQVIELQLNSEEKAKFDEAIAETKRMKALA

The nature of assay [4]: inhibition of 3D7 malaria parasite growth – strain 3D7 (AID 2306).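 Note: 0% = DMSO wells and 100% = chloroquine plus artemisinin control wells.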 The following applies: P. falciparum 3D7 erythrocytic growth, LDH absorbance, 72 h; at 2 µM; active compounds read high.
For assay [5], the target named is Calcium-dependent protein kinase 1 (Plasmodium falciparum (isolate 3D7)) (UniProt P62344). The assay can be described thus: PfCDPK1 kinase inhibitors, biochemical, TCAMS library (AID 1159585; cut-off not given, nearly all actives have IC50 up to about 0.98 µM;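 note: inhibitors leave more ATP so luminescence rises with inhibition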). Particulars: recombinant PfCDPK1, Kinase-Glo ATP depletion luminescence. For orientation: In Kinase-Glo more light means more ATP remaining.
Calcium-dependent protein kinase 1 (Plasmodium falciparum (isolate 3D7)), sequence (P62344 whole entry, looked up): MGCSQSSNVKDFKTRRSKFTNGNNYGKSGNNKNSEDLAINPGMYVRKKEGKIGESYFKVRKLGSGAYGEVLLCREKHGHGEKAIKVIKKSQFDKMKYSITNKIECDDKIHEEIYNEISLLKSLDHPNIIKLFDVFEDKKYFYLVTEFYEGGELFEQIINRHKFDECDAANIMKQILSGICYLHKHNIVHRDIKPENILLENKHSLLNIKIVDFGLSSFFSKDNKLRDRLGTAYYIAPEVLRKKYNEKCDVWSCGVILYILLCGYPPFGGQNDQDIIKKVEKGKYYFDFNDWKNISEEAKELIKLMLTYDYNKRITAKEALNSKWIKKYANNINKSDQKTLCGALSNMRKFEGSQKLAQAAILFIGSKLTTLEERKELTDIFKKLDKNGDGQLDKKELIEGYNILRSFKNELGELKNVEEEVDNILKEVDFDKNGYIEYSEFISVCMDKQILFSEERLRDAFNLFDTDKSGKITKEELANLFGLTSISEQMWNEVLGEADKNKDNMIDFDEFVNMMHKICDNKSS
The target in assay [6] is Plasmodium falciparum protein kinase 6 (PK6, PF3D7_1337100) (UniProt Q8IDW1). Description: PfPK6 kinase inhibitors, biochemical, TCAMS library (AID 1159586). Particulars: recombinant PfPK6, Kinase-Glo ATP depletion luminescence.
Plasmodium falciparum protein kinase 6 (PK6, PF3D7_1337100), sequence (Q8IDW1 1-305): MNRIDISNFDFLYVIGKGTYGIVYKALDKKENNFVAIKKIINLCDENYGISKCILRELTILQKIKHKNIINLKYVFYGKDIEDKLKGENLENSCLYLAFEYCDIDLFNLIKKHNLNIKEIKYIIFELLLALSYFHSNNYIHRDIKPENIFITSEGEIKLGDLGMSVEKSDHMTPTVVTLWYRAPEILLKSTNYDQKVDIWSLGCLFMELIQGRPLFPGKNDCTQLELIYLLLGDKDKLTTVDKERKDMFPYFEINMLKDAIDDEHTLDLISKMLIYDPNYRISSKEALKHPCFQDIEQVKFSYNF
The target of assay [7] is Protein kinase 7 (PK7), Plasmodium falciparum 3D7 (PF3D7_0213400) (UniProt Q7YTF7). The assay can be described thus: inhibition of Plasmodium PK7 catalytic activity – biochemical, TCAMS antimalarial set, Kinase-Glo luminescence (AID 1159587). The following applies: recombinant PfPK7, Kinase-Glo ATP depletion luminescence.
Protein kinase 7 (PK7), Plasmodium falciparum 3D7 (PF3D7_0213400), sequence (Q7YTF7 1-343): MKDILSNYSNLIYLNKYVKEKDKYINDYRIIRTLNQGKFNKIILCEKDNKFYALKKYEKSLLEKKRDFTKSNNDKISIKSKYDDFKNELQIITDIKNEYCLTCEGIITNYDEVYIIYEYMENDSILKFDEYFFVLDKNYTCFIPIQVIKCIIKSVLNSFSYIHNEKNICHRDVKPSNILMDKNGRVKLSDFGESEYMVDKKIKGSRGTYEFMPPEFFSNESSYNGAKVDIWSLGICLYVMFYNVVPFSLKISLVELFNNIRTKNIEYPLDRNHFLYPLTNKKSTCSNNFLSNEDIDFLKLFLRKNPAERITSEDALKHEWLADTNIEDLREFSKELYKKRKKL
Assay [8] concerns the target Calcium-dependent protein kinase 4 (Plasmodium falciparum (isolate 3D7)) (UniProt Q8IBS5). Description: PfCDPK4 kinase inhibitors, biochemical, TCAMS library (AID 1159588; cut-off not given, nearly all actives have IC50 up to about 0.91 µM). The following applies: recombinant PfCDPK4, Kinase-Glo ATP depletion luminescence.

Unmarked numbers belong to inactive results. For some assays here: Measured potencies and affinities stand elsewhere. Activity calls are given as the source filed them. Unless noted, the rule behind the calls is not given here.

Calcium-dependent protein kinase 4 (Plasmodium falciparum (isolate 3D7)), sequence (Q8IBS5 whole entry, looked up): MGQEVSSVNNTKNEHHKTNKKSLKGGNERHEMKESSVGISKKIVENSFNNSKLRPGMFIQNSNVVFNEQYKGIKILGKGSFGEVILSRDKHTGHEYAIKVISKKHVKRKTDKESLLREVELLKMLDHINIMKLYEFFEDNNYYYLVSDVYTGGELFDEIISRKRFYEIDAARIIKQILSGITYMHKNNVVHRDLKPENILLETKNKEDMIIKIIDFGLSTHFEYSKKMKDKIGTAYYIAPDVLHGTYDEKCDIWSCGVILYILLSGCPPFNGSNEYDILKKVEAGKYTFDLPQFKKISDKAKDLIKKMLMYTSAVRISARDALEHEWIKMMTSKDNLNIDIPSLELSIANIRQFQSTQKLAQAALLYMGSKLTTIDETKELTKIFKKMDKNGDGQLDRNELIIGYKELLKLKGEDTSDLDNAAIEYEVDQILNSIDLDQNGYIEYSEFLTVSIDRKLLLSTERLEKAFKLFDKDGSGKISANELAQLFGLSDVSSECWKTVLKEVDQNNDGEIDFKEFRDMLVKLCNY

Consider `Cc1cccc2[nH]c(-c3cccc(-c4ccc(NC(=O)COC(C)C)cc4)c3)nc12`, for which the growth inhibition in assay [1] was 11%; in assay [4], 82% (active). The figures for the inhibition in assay [2] and in assay [3] were -4% and 7%, respectively. Moreover, the outcome in assay [5], in assay [6], in assay [7] and in assay [8] was inactive.

In the case of `CCC(Cc1cnc2nc(N)nc(N)c2n1)c1ccc(C(=O)N[C@@H](CCC(=O)O)C(=O)O)cc1` (some centres not stated), the growth inhibition in assay [1] was 98% (active); in assay [4] it was 93% (active). The inhibition (usually the relative decrease from the control value, in per cent) in assay [2] was 64% (active); in assay [3], -2%. Moreover, the outcome in assay [5], in assay [6], in assay [7] and in assay [8] was inactive.

With `O=C(/C=C/c1ccc(Cl)c(Cl)c1)NCCCCCN1CCCC(C(=O)Nc2ccc(F)c(Cl)c2)C1` (configuration not stated), the figures for the growth inhibition in assay [1] and in assay [4] were 2% and 99% (active), respectively. Besides, the values for the inhibition in assay [2] and in assay [3] were 28% and 1%, respectively. In addition, the outcome in assay [5], in assay [6], in assay [7] and in assay [8] was inactive.

As to `COc1c(C2CCN(CCCCNC(=O)c3ccc(-c4ccc(C#N)cc4)nc3)CC2)ccc2c1CCCC2`, the growth inhibition in assay [1] is 67% (active); in assay [4], 95% (active). Also, the figures for the inhibition in assay [2] and in assay [3] were 54% (active) and -2%, respectively. The result in assay [5], in assay [6], in assay [7] and in assay [8] was inactive.

As for `CCCCCN1CCCN(Cc2cccc(NC(=O)c3cc4ccccc4s3)c2)CC1`, the growth inhibition in assay [1] is 30%; in assay [4], 99% (active). Further, the values for the inhibition in assay [2] and in assay [3] were 29% and 6%, respectively. Also, the outcome in assay [5], in assay [6], in assay [7] and in assay [8] was inactive.

Regarding `COc1ccc2nccc(N3CCN(CCNCc4ccc5c(n4)NC(=O)CS5)CC3)c2c1`, the growth inhibition in assay [1] is 23%; in assay [4], 97% (active). The inhibition in assay [2] is 18%; in assay [3], -2%. The outcome in assay [5], in assay [6], in assay [7] and in assay [8] was inactive.

In the case of `Nc1nc(N)c2c(Cl)c(CNc3cccc(C(=O)O)c3)ccc2n1`, the growth inhibition in assay [1] was 97% (active); in assay [4] it was 93% (active). Besides, the inhibition was 69% (active) in assay [2] and 7% in assay [3]. In addition, the result in assay [5], in assay [6], in assay [7] and in assay [8] was inactive.

Regarding `COc1ccc(-c2ccc(NC(=O)c3cccs3)cc2)cc1CN1CCCN(C)CC1`, the growth inhibition was 30% in assay [1] and 100% (active) in assay [4]. For the same compound, the inhibition in assay [2] was 31%; in assay [3] it was 4%. The result in assay [5], in assay [6], in assay [7] and in assay [8] was inactive.

Regarding `CS(=O)(=O)c1ccc(CCNCc2ccc(-c3ccc(CN(C(=O)C4CC(=O)c5ccccc54)C4CCN(Cc5ccccc5)CC4)cc3)nc2)cc1` (configuration not stated), the figures for the growth inhibition in assay [1] and in assay [4] were 49% and 100% (active), respectively. Also, the inhibition in assay [2] and in assay [3] was 9% throughout. Moreover, the outcome in assay [5], in assay [6], in assay [7] and in assay [8] was inactive.

As to `O=C(Nc1cccc(-c2cccc(-c3nc4ccc(F)cc4[nH]3)c2)c1)c1cnc[nH]1`, the growth inhibition was 87% (active) in assay [1] and 100% (active) in assay [4]. Besides, the results for the inhibition in assay [2] and in assay [3] were 13% and -1%, respectively. The result in assay [5], in assay [6], in assay [7] and in assay [8] was inactive.

Take `O=C(NCCCCCN1CCC(c2c[nH]c3ccccc23)CC1)c1ccc(-c2cccnc2)cc1`: the figures for the growth inhibition in assay [1] and in assay [4] were 10% and 89% (active), respectively. The inhibition in assay [2] is 29%; in assay [3], 1%. The result in assay [5], in assay [6], in assay [7] and in assay [8] was inactive.

Turning to `O=C(Nc1cc(F)cc(F)c1)N1CCOC(CCN2CCC(c3ccccc3)CC2)(c2ccc(Cl)c(Cl)c2)C1` (configuration not stated), the results for the growth inhibition in assay [1] and in assay [4] were 69% (active) and 91% (active), respectively. For the same compound, the inhibition in assay [2] is 31%; in assay [3], 0%. The result in assay [5], in assay [6], in assay [7] and in assay [8] was inactive.

In the case of `CCOc1cc(C(=O)NCCN2CCCCC2)ccc1-c1nc2ccc(Cl)cc2[nH]1`, the growth inhibition in assay [1] is 8%; in assay [4], 99% (active). The inhibition in assay [2] was 4%; in assay [3] it was -3%. Moreover, the result in assay [5], in assay [6], in assay [7] and in assay [8] was inactive.

For `CC1(C)[C@H]2CC[C@@H](CNc3nc(NCCc4cnc[nH]4)nc(NCc4cc(F)ccc4F)n3)[C@@H]1C2`, the growth inhibition was 91% (active) in assay [1] and 100% (active) in assay [4]. Moreover, the inhibition in assay [2] is 0%; in assay [3] it was 6%. Moreover, the outcome in assay [5], in assay [6], in assay [7] and in assay [8] was inactive.

Take `COc1ccc(CNc2nccc3ccc(-c4ccc5nccn5c4)cc23)cc1`: the growth inhibition in assay [1] was 47%; in assay [4], 95% (active). Moreover, the results for the inhibition in assay [2] and in assay [3] were 17% and -4%, respectively. For the same compound, the result in assay [5], in assay [6], in assay [7] and in assay [8] was inactive.

`Cc1cc(OCCCN2CCC(NS(=O)(=O)c3ccc(Cl)c(Cl)c3)C2)c2ccccc2n1` (configuration not stated): the figures for the growth inhibition in assay [1] and in assay [4] were 37% and 87% (active), respectively. Further, the inhibition was 28% in assay [2] and 1% in assay [3]. In addition, the outcome in assay [5], in assay [6], in assay [7] and in assay [8] was inactive.

Regarding `COc1ccc(-c2nc3c(N)nc(N)nc3nc2-c2ccccc2Cl)cc1` (tested in a mixture with another compound), the results for the growth inhibition in assay [1] and in assay [4] were -1% and 93% (active), respectively. Further, the inhibition was 45% in assay [2] and -2% in assay [3]. For the same compound, the result in assay [5], in assay [6], in assay [7] and in assay [8] was inactive.

Consider `Cc1cc(C=C(P(=O)(OC(C)C)OC(C)C)P(=O)(OC(C)C)OC(C)C)c2ccccc2c1O`, for which the growth inhibition is 54% (active) in assay [1] and 85% (active) in assay [4]. Moreover, the inhibition in assay [2] is 15%; in assay [3], -6%. Also, the outcome in assay [5], in assay [6], in assay [7] and in assay [8] was inactive.

As to `Oc1ccc(CCCNc2nc(NCc3ccccc3-c3ccccc3)nc(NC3CCNCC3)n2)cc1`, the growth inhibition is 2% in assay [1] and 97% (active) in assay [4]. Further, the inhibition was -1% in assay [2] and 6% in assay [3]. In addition, the result in assay [5], in assay [6], in assay [7] and in assay [8] was inactive.
